PubChem BioAssay (NCATS)
A number with no mark means an inactive call. Active and inactive are the calls of the source. Unless noted, calls come from the whole dose curve; as a rule, active = well fitted curve in the direction sought with a large enough effect; inconclusive = small, poorly fitted or top-dose-only effect, or another doubt; inactive = no such curve, though single readings can be large; an effect the other way counts as inactive or inconclusive.

Experiments:
[1] = molecular target: Estrogen receptor (Homo sapiens) (UniProt P03372); assay: qHTS assay for small molecule antagonists of estrogen receptor alpha signaling (AID 588513; active = well fitted curve in the direction sought with a large enough effect in the signal ratio, with a control signal flat, not every such curve was filed as active; inconclusive = small, poorly fitted or top-dose-only effect, or effect the other way, or a change in a side signal; inactive = no such curve, though single readings can be large or run the other way; the % refers to the signal ratio; note: potency is the fitted concentration of half-maximal effect)
How it was run: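 Antagonist-mode qHTS in ER-alpha-UAS-bla HEK 293 cells: compound titration, 0.5nM estradiol for 18 h, CCF4 fluorescence, Hill-derived IC50.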

[2] = molecular target: Vitamin D3 receptor (Homo sapiens) (UniProt P11473); assay: qHTS assay for small molecule antagonists of vitamin D receptor signaling (AID 588541; calls by dose curve; note: potency is the fitted concentration of half-maximal effect)
How it was run: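 VDR-UAS-bla HEK293T cells in 2% charcoal-stripped FBS were stimulated with 1-alpha,25-dihydroxyvitamin D3 (3 nM final) plus compound for 16 h at 37 C. The beta-lactamase CCF4 readout was normalized to 50 nM agonist and DMSO, and Hill fits gave IC50.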

[3] = molecular target: Voltage-gated inwardly rectifying potassium channel KCNH2 (Homo sapiens) (UniProt Q12809); assay: qHTS Assay for Small Molecule Inhibitors of the Human hERG Channel Activity (AID 588834);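 note: top concentration of the series differs between compounds; % is set by controls: 0 for no effect and ±100 for the full control effect; lower thallium flux fluorescence means stronger hERG block; nearly all actives have a fitted effect of over 50% in size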
How it was run: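 Blockade is seen as reduced FluxOR thallium-flux fluorescence in U2OS cells expressing hERG from a BacMam construct, in Opti-MEM with 2% FCS. Concentration-response data fitted to the Hill equation for AC50.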

[4] = qHTS assay for small molecule disruptors of the mitochondrial membrane potential - 1 hr assay (AID 651754; calls by dose curve; note: potency is the fitted concentration of half-maximal effect; nearly all actives have a fitted effect of over 35% in size)
How it was run: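 HepG2, 2,000 cells/well, overnight attachment; cpd or DMSO 1 hr, 37C/5% CO2; Mito-MPS dye 30 min, 37C; fluorescence monomer (490/535) and aggregate (540/590).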

[5] = qHTS assay for small molecule disruptors of the mitochondrial membrane potential - 5 hr assay (AID 651755; calls by dose curve; note: potency is the fitted concentration of half-maximal effect; nearly all actives have a fitted effect of over 40% in size); conditions: JC-1-type ratio dye
How it was run: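 HepG2 cells (2,000/well), attached overnight, exposed to compound 5 hr at 37C, then Mito-MPS dye 30 min. Fluorescence read for monomers (490/535 nm) and aggregates (540/590 nm).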

[6] = qHTS assay for environmental chemicals that activate the Aryl hydrocarbon Receptor (AhR) signaling pathway (AID 651777); conditions: 1A2-DRE human hepatoma cells, luciferase, 24 h; hits give high values; note: % of control where 0% means no effect; nearly all actives have a fitted effect of over 15% in size
How it was run: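 AhR activation is scored as a rise in luciferase from a stable DRE–CYP1A2 promoter construct in human hepatoma cells. Treatment lasts 24 hr at 37 C; detection uses One-Glo after 30 min at room temperature.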

[7] = molecular target: Peroxisome proliferator-activated receptor alpha (Homo sapiens) (UniProt Q07869); assay: qHTS assay for small molecule agonists of the peroxisome proliferator-activated receptor alpha (PPARalpha) signaling pathway (AID 651778); conditions: PathHunter PPARalpha complementation, chemiluminescence, 6 h; hits give high values; note: % of control where 0% means no effect
How it was run: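 Enzyme-fragment complementation assay in which ligand-bound PPARalpha translocates and forms an active enzyme that generates chemiluminescence. Cells were plated overnight, exposed to compound for 6 hr at 37 C, and then given detection reagent for 60 min at room temperature.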

[8] = molecular target: Nuclear receptor ROR-gamma (Homo sapiens) (UniProt P51449); assay: qHTS assay for small molecule antagonists of the retinoid-related orphan receptor gamma (ROR-gamma) signaling pathway (AID 651802); conditions: ROR-gamma antagonist cell reporter assay; note: potency is the fitted concentration of half-maximal effect; nearly all actives have a fitted effect of over 60% in size
How it was run: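 CHO, TET-inducible ROR + RORE-LUC reporter, 1536-well qHTS. Compound pinned, doxycycline added, 16hr 37C/5% CO2. ONE-Glo, 30 min RT, luminescence; signal drop scored as antagonism.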

[9] = qHTS assay for small molecule antagonists of the retinoid-related orphan receptor gamma (ROR-gamma) signaling pathway - cell viability counter screen (AID 720652; active = well fitted curve in the direction sought with a large enough effect in the repeat runs; inconclusive = weak or mixed curves; inactive = no such curve, though single readings can be large; an effect the other way counts as inactive or inconclusive;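 note: potency is the fitted concentration of half-maximal effect; compound exposure lasted 16 hr before ATP read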); conditions: RORgamma reporter cell line viability counter screen
How it was run: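 Luminescence from CellTiter-Glo after 30 min at room temperature reported cellular ATP as the cytotoxicity measure. Cells were the CHO reporter line with doxycycline-induced ROR-gamma expression, exposed to compound for 16 hr at 37 C.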

[10] = qHTS assay for small molecule agonists of the antioxidant response element (ARE) signaling pathway measured by Nrf2-dependant transcriptional activity - cell viability counter screen (AID 720653; active = well fitted curve in the direction sought with a large enough effect in the repeat runs; inconclusive = weak or mixed curves; inactive = no such curve, though single readings can be large; an effect the other way counts as inactive or inconclusive; note: potency is the fitted concentration of half-maximal effect); conditions: ARE-bla HepG2 viability, CellTiter-Glo ATP luminescence, 16 h; max response: hits give low values
How it was run: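 ARE-bla HepG2 cells treated with compounds for 16 h at 37C; this counter screen measures viability as intracellular ATP by CellTiter-Glo luminescence after 30 min at room temperature.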

[11] = qHTS assay for cell viability of HEK293 cells (AID 743288); conditions: ATP luminescence (CellTiter-Glo), 18 h; max response: hits give low values; note: potency is the fitted concentration of half-maximal effect; nearly all actives have a fitted effect of over 50% in size
How it was run: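 Luminescent ATP quantitation served as the viability read-out. Cells (parental HEK293, 2,000/well) received compounds after at least 5 h at 37 C and were exposed for 18 h before a 30 min room-temperature reagent step.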

[12] = qHTS assay for cell viability of the p53RE-bla HCT-116 cell line (AID 743292); note: potency is the fitted concentration of half-maximal effect; nearly all actives have a fitted effect of over 55% in size
How it was run: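 Quantitative high-throughput format: compounds in DMSO were pinned onto p53RE-bla HCT-116 cells (4,000/well) and incubated 16 h at 37 C. Total intracellular ATP, read by CellTiter-Glo luminescence, reflects viable cell number.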

[13] = molecular target: Furin (Homo sapiens) (UniProt P09958); assay: Furin counterscreen qHTS for Zika virus inhibitors (AID 1347149);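 note: purified recombinant full-length human furin enzyme at 5 nM; fluorescence gain from furin cutting a BOC-RVRR-AMC peptide substrate over 15 min; top concentration of the series differs between compounds; plate controls were no-inhibitor control for no effect and no-enzyme control for full effect; nearly all actives have a fitted effect of over 70% in size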
How it was run: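 Fluorogenic cleavage of BOC-RVRR-AMC (2 microM final, Km ~15 µM) was monitored (ex 340, em 450 nm) at 37C after 15 min RT preincubation of 5 nM furin with compounds in HEPES pH 7.0 buffer with CaCl2 and Triton X-100. Percent inhibition was fitted to a 4-parameter Hill curve.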

[14] = ZIKV-mCherry secondary qHTS for Zika virus inhibitors (AID 1347158); note: top concentration of the series differs between compounds
How it was run: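 Vero, 5,000 cells/well, o/n 37 °C; cpd pin-transferred in DMSO; ZIKV-mCherry MOI 1, 48-72 h 37 °C; 32% PFA stock fix, Hoechst; imaged 10x DAPI/mCherry; mCherry+ threshold 450 RFU; % infection.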

[15] = tested on: Zika virus NS2B-NS3 protease (linked); assay: 384 well plate NINDS AMC confirmatory qHTS for Zika virus inhibitors (AID 1347163); note: potency is the fitted concentration of half-maximal effect; nearly all actives have a fitted effect of over 50% in size
How it was run: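 Linked NS2B-NS3 protease (final 5 nM, 30 nM or 60 nM) was preincubated with compounds (final up to 1 mM) for ~15 minutes. Ac-VKTGKR-AMC substrate (final 30 microM) then reacted for 25 minutes at room temperature in the dark. Fluorescence (ex 355/em 460 nm) was normalized to no-enzyme and no-inhibitor controls.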

[16] = tested on: Zika virus NS2B-NS3 protease (linked construct); assay: 384 well plate NINDS Rhodamine confirmatory qHTS for Zika virus inhibitors (AID 1347164); note: potency is the fitted concentration of half-maximal effect; nearly all actives have a fitted effect of over 65% in size
How it was run: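 Cleavage of Ac-LKRR-Rhodamine 110 (10 microM final) by linked protease (final 5, 30 or 60 nM) was followed as fluorescence at 485/538 nm after 25 min, room temperature, dark. Compounds preincubated ~15 min.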

[17] = Vero cells viability qHTS for Zika virus inhibitors (AID 1347167); note: % is set by controls: 0 for no effect and ±100 for the full control effect
How it was run: (§1)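 Cells seeded at 2.5 x 10^5 cells/mL in DMEM with 4% FBS and attached overnight at 37 degrees C, then exposed to compound for 24 to 48 hours. Viability read as ATP content by CellTiter Glo luminescence.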

[18] = HepG2 cells viability qHTS for Zika virus inhibitors (AID 1347168); note: potency is the fitted concentration of half-maximal effect
How it was run: as §1

[19] = Tertiary RLuc qRT-PCR qHTS assay for Zika virus inhibitors (AID 1347169); note: potency is the fitted concentration of half-maximal effect; nearly all actives have a fitted effect of over 55% in size
How it was run: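 Inhibition of ZIKV-RLuc replication in Vero cells, read as Renilla luminescence 1-1.5 hrs after live-cell substrate addition, following 48-72 hrs infection at MOI 1-2 in presence of compound.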

[20] = qHTS assay for small molecule activators of the human pregnane X receptor (PXR) signaling pathway (AID 720659; call rule not given here; note: 0% is about no effect)

Sequence of Nuclear receptor ROR-gamma (Homo sapiens) (P51449 whole entry, looked up): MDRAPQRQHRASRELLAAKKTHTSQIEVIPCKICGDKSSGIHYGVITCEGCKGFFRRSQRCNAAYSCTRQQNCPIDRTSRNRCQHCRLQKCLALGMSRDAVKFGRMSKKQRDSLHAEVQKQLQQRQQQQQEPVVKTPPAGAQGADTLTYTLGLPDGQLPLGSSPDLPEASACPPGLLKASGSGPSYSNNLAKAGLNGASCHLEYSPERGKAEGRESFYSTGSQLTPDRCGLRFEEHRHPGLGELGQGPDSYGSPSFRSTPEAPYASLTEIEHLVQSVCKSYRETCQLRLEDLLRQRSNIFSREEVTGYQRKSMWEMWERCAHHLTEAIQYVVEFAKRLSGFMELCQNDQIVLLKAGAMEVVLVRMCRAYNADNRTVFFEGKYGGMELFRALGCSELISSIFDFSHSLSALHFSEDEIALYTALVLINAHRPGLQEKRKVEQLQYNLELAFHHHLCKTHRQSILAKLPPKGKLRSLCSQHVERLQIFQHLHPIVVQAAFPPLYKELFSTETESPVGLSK
Sequence of Voltage-gated inwardly rectifying potassium channel KCNH2 (Homo sapiens) (Q12809 whole entry, looked up): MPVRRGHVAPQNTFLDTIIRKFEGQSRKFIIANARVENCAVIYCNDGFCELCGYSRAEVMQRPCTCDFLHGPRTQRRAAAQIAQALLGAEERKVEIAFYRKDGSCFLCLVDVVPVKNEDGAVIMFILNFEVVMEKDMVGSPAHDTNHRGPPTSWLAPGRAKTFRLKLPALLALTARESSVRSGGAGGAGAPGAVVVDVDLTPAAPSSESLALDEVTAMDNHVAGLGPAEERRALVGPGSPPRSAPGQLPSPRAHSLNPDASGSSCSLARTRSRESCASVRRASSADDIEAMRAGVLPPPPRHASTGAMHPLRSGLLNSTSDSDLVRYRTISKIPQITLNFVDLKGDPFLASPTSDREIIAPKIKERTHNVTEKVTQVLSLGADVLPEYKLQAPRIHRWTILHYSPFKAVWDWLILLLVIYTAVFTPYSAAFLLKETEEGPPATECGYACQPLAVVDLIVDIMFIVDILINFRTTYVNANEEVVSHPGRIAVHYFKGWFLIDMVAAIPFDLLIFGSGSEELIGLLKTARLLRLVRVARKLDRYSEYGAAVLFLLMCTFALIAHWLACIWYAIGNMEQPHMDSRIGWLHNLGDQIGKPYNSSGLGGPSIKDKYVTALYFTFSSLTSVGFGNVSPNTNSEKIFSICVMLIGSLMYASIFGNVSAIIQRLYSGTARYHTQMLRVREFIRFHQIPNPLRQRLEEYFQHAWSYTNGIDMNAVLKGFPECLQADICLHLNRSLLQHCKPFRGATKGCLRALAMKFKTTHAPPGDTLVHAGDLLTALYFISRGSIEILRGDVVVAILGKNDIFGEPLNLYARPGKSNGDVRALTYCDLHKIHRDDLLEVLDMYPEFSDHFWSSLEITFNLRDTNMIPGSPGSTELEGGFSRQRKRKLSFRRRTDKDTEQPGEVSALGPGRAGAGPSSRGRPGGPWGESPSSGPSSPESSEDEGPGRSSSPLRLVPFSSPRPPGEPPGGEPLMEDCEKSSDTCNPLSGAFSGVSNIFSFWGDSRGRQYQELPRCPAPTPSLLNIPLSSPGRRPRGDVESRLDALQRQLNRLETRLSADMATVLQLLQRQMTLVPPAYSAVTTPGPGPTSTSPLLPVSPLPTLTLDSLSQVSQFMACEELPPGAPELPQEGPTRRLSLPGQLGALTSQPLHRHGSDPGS
Sequence of Estrogen receptor (Homo sapiens) (P03372 whole entry, looked up): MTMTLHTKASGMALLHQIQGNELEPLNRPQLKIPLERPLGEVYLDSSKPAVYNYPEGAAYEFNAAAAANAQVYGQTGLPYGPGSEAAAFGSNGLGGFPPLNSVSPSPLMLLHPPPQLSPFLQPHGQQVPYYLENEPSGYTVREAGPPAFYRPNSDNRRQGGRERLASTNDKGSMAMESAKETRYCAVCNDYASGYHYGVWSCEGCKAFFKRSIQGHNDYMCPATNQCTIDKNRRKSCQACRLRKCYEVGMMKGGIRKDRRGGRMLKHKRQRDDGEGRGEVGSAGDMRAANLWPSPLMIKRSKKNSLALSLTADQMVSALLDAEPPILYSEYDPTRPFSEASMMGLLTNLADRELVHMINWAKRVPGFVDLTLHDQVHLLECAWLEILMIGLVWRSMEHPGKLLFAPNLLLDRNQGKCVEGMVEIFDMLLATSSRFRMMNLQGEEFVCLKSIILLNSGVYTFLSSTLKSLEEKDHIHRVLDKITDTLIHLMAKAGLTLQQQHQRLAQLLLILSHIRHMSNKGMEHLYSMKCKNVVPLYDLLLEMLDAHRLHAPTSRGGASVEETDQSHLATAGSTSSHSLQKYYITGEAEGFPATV
Sequence of Vitamin D3 receptor (Homo sapiens) (P11473 whole entry, looked up): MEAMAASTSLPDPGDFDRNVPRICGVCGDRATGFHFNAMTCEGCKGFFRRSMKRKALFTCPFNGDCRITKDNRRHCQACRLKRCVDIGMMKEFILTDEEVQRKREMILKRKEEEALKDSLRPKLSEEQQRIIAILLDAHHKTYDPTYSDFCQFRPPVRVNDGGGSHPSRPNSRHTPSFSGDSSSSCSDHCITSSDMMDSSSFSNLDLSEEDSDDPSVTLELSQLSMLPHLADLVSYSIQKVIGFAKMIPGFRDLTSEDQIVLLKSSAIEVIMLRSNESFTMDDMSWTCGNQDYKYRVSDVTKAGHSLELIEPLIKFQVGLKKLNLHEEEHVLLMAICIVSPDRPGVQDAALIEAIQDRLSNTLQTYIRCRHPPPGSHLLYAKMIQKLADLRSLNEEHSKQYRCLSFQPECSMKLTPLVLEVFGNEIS
Sequence of Peroxisome proliferator-activated receptor alpha (Homo sapiens) (Q07869 whole entry, looked up, the tested form may be a part): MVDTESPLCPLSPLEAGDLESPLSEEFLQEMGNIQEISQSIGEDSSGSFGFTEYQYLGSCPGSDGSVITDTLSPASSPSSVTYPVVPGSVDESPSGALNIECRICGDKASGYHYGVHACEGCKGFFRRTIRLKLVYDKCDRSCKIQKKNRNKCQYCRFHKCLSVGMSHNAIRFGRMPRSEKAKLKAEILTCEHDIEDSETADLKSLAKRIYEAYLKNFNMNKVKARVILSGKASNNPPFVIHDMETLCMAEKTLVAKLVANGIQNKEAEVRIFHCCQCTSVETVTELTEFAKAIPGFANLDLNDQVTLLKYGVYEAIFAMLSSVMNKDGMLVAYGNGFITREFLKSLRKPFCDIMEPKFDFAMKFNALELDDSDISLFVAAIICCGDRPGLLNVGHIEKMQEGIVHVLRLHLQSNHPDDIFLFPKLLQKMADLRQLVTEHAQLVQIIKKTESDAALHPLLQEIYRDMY
Sequence of Furin (Homo sapiens) (P09958 whole entry, looked up): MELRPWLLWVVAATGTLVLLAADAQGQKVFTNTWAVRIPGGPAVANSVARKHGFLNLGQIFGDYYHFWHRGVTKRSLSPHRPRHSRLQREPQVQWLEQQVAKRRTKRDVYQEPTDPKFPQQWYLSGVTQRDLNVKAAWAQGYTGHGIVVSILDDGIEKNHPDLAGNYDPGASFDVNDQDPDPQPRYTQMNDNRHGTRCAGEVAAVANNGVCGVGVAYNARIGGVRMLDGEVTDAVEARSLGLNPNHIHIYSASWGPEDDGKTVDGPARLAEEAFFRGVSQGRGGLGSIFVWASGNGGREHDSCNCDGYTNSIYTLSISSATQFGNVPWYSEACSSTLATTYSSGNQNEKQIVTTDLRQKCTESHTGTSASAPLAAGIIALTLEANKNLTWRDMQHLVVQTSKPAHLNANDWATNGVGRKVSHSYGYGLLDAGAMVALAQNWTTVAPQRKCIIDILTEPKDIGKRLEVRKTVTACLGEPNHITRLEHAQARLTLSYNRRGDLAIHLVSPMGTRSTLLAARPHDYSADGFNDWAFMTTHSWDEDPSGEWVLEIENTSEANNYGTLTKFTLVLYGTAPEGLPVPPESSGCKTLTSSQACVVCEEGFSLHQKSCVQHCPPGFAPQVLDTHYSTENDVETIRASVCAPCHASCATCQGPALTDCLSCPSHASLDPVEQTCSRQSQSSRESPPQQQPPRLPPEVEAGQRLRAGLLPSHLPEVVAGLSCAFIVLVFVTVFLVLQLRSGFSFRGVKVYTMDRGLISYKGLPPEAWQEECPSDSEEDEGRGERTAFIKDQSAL

Question: For `O=C1c2c(O)ccc([N+](=O)[O-])c2C(=O)c2c([N+](=O)[O-])ccc(O)c21`, which Potency [1] is on record?
Answer: 14.1 µM [inconclusive] (active)

Question: And the Potency [2]?
Answer: 22.4 µM (active)

Question: And the Potency [3]?
Answer: inactive

Question: What about the Potency [4] of the same molecule?
Answer: 5.31 µM (active)

Question: And the Potency [5]?
Answer: 3.76 µM (active)

Question: And the activation [6]?
Answer: 5.47%

Question: And the max response [7]?
Answer: -6.07%

Question: What about the Potency [8] of the same molecule?
Answer: 16.8 µM (active)

Question: What about the Potency [9] of the same molecule?
Answer: 33.5 µM (active)

Question: And the Potency [10]?
Answer: 20 µM (active)

Question: What about the Potency [11] of the same molecule?
Answer: 39.8 µM (active)

Question: What about the Potency [12] of the same molecule?
Answer: 39.8 µM (active)

Question: What about the Potency [13] of the same molecule?
Answer: inactive

Question: And the Potency [14]?
Answer: inactive

Question: And the Potency [15]?
Answer: 100 µM (active)

Question: And the Potency [16]?
Answer: 70.8 µM (active)

Question: What about the Potency [17] of the same molecule?
Answer: inactive

Question: And the Potency [18]?
Answer: 42.6 µM (active)

Question: And the Potency [19]?
Answer: 13.5 µM (active)

Question: And the outcome [20]?
Answer: inactive
